The values that follow come from PubChem BioAssay (EPA / NIEHS).

SMILES strings stand for the structures. Calls of active or inactive are those of the source. The calls were made as follows: active = hit-call score of the fitted dose curve at least 0.9, where 1 is the maximum; inactive = score below 0.9.

Read-out in test [1]: Thrombomodulin, THBD (gene 7056)
Put plainly: BSK_CASM3C_Thrombomodulin: BioMAP Diversity Plus: CASM3C Assay for Thrombomodulin Biomarker Activity (AID 2283051).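 Also: thrombomodulin protein level measured by ELISA 24 h after dosing.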 Conditions: primary human coronary artery smooth muscle cells; actives raise or lower the signal.

Read-out in test [2]: Tissue Factor, F3 (gene 2152)
In words: BSK_CASM3C_TissueFactor: BioMAP Diversity Plus: CASM3C Assay for Tissue Factor Biomarker Activity (AID 2283052).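 Also: cell surface tissue factor protein level read by ELISA.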 The conditions noted are these: primary human coronary artery smooth muscle cells; actives raise or lower the signal.

Read-out in test [3]: Interferon-gamma inducible Protein 10 (IP10), CXCL10 (gene 3627)
Put plainly: BSK_hDFCGF_IP10: BioMAP Diversity Plus: hDFCGF Assay for Interferon-gamma inducible Protein 10 (IP10) Biomarker Activity (AID 2283053). The conditions noted are these: primary human foreskin fibroblasts; actives raise or lower the signal. In outline: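 Primary human foreskin fibroblasts exposed to chemicals for 24 h. IP-10 measured by ELISA; changes fitted bidirectionally against DMSO baseline.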

Read-out in test [4]: Urokinase-type plasminogen activator receptor (uPAR), PLAUR (gene 5329)
Put plainly: BSK_CASM3C_uPAR: BioMAP Diversity Plus: CASM3C Assay for Urokinase-type plasminogen activator receptor (uPAR) Biomarker Activity (AID 2283054).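 Also: cell-surface uPAR protein level quantified by ELISA.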 The conditions noted are these: primary human coronary artery smooth muscle cells; actives raise or lower the signal.

Read-out in test [5]: Vascular cell adhesion molecule 1 (VCAM1), VCAM1 (gene 7412)
Put plainly: BSK_CASM3C_VCAM1: BioMAP Diversity Plus: CASM3C Assay for Vascular cell adhesion molecule 1 (VCAM1) Biomarker Activity (AID 2283055).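 Also: VCAM-1 protein level quantified by ELISA on the cells.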 The conditions noted are these: primary human coronary artery smooth muscle cells; actives raise or lower the signal.

Read-out in test [6]: Collagen III, COL3A1 (gene 1281)
In words: BSK_hDFCGF_CollagenIII: BioMAP Diversity Plus: hDFCGF Assay for Collagen III Biomarker Activity (AID 2283056). Conditions: primary human foreskin fibroblasts; actives raise or lower the signal. In outline: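 ELISA readout of Collagen III in human dermal (foreskin) fibroblasts, taken 24 h post-treatment. Gain or loss relative to DMSO vehicle fitted in both directions.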

Read-out in test [7]: Epidermal growth factor receptor (EGFR), EGFR (gene 1956)
In words: BSK_hDFCGF_EGFR: BioMAP Diversity Plus: hDFCGF Assay for Epidermal growth factor receptor (EGFR) Biomarker Activity (AID 2283057). The conditions noted are these: primary human foreskin fibroblasts; actives raise or lower the signal. In outline: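 Primary human foreskin fibroblasts (hDFCGF system), sampled 24 h after dosing; EGFR quantified by ELISA. Bidirectional fit relative to DMSO baseline; SRB total-protein staining in parallel cultures for cytotoxicity.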

Read-out in test [8]: Interleukin-8 (IL8), CXCL8 (gene 3576)
In words: BSK_hDFCGF_IL8: BioMAP Diversity Plus: hDFCGF Assay for Interleukin-8 (IL8) Biomarker Activity (AID 2283058). Conditions: primary human foreskin fibroblasts; actives raise or lower the signal. In outline: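 IL-8 levels read by ELISA at 24 hours after dosing human skin fibroblast cultures. Parallel SRB staining assessed overt cytotoxicity, and gain or loss of signal was fitted against DMSO control.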

Read-out in test [9]: Macrophage colony-stimulating factor (MCSF), CSF1 (gene 1435)
In words: BSK_hDFCGF_MCSF: BioMAP Diversity Plus: hDFCGF Assay for Macrophage colony-stimulating factor (MCSF) Biomarker Activity (AID 2283060). The conditions noted are these: primary human foreskin fibroblasts; actives raise or lower the signal. In outline:
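M-CSF levels read by ELISA at 24 h post-dosing in human skin fibroblasts. Parallel cultures stained with SRB assessed cytotoxicity at the same time point; response fitted in both directions against the DMSO baseline.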

Test [10] is described as follows: BSK_hDFCGF_SRB: Viability Assessment in the BioMAP Diversity Plus: hDFCGF Assay (AID 2283061).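 Also: cells exposed to compound for 24 h before the read.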 The conditions noted are these: primary human foreskin fibroblasts. In outline:
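Viability was read as total protein: after 10% TCA fixation, wells were stained with 0.1% sulforhodamine B and read at 560 nm. Primary human foreskin fibroblasts were dosed for 24 h, with bidirectional fitting versus DMSO.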

Read-out in test [11]: Monokine induced gamma interferon (MIG), CXCL9 (gene 4283)
In words: BSK_hDFCGF_MIG: BioMAP Diversity Plus: hDFCGF Assay for Monokine induced gamma interferon (MIG) Biomarker Activity (AID 2283063). The conditions noted are these: primary human foreskin fibroblasts; actives raise or lower the signal. The essentials:
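Human primary foreskin fibroblasts in the hDFCGF system, exposed to test chemical for 24 h; MIG measured by ELISA. Bidirectional curve fitting against DMSO negative control as activity baseline.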

Read-out in test [12]: Matrix Metallopeptidase 1 (MMP1), MMP1 (gene 4312)
Put plainly: BSK_hDFCGF_MMP1: BioMAP Diversity Plus: hDFCGF Assay for Matrix Metallopeptidase 1 (MMP1) Biomarker Activity (AID 2283064). The conditions noted are these: primary human foreskin fibroblasts; actives raise or lower the signal. The essentials: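 Primary human foreskin fibroblasts exposed to chemicals for 24 h; MMP1 measured by ELISA. Cytotoxicity tracked by SRB staining in parallel cultures; bidirectional fit relative to DMSO.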

Read-out in test [13]: Vascular cell adhesion molecule 1 (VCAM1), VCAM1 (gene 7412)
In words: BSK_hDFCGF_VCAM1: BioMAP Diversity Plus: hDFCGF Assay for Vascular cell adhesion molecule 1 (VCAM1) Biomarker Activity (AID 2283065). The conditions noted are these: primary human foreskin fibroblasts; actives raise or lower the signal. The essentials: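 ELISA readout of VCAM-1 on human dermal fibroblast primary cultures, 24 h after chemical exposure. Gain or loss of signal fitted in both directions against DMSO baseline.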

Read-out in test [14]: Plasminogen activator inhibitor-1 (PAI1), SERPINE1 (gene 5054)
Put plainly: BSK_hDFCGF_PAI1: BioMAP Diversity Plus: hDFCGF Assay for Plasminogen activator inhibitor-1 (PAI1) Biomarker Activity (AID 2283066). Conditions: primary human foreskin fibroblasts; actives raise or lower the signal. In outline: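 Human foreskin fibroblast primary cells, 24 h chemical exposure; PAI-1 measured by ELISA. Bidirectional fitting relative to DMSO; parallel cultures stained with SRB for total protein to flag overt cytotoxicity.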

Read-out in test [15]: Intercellular Adhesion Molecule 1 (ICAM1), ICAM1 (gene 3383)
In words: BSK_KF3CT_ICAM1: BioMAP Diversity Plus: KF3CT Assay for Intercellular Adhesion Molecule 1 (ICAM1) Biomarker Activity (AID 2283067). The conditions noted are these: primary human keratinocytes with fibroblasts; actives raise or lower the signal. In outline: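 Cell-surface ICAM-1 was measured by ELISA 24 h after dosing primary human skin keratinocytes co-cultured with fibroblasts. Parallel SRB staining tracked overt cytotoxicity. Gain or loss of signal was fitted relative to DMSO.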

Read-out in test [16]: Interferon-gamma inducible Protein 10 (IP10), CXCL10 (gene 3627)
Put plainly: BSK_KF3CT_IP10: BioMAP Diversity Plus: KF3CT Assay for Interferon-gamma inducible Protein 10 (IP10) Biomarker Activity (AID 2283068). The conditions noted are these: primary human keratinocytes with fibroblasts; actives raise or lower the signal. The essentials: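 KF3CT co-culture (keratinocytes + foreskin fibroblasts), 24 h compound, IP-10 by ELISA; bidirectional fit vs DMSO baseline.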

A short description of test [17]: BSK_KF3CT_SRB: Viability Assessment in the BioMAP Diversity Plus: KF3CT Assay (AID 2283069).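 Also: total protein by sulforhodamine B staining as a cytotoxicity measure; read 24 h after compound addition.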 The conditions noted are these: primary human keratinocytes with fibroblasts. The essentials:
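Human keratinocyte and foreskin fibroblast co-culture exposed to chemical for 24 h. Total protein measured in parallel cultures by 0.1% sulforhodamine B staining after 10% TCA fixation, read at 560 nm; bidirectional fit relative to DMSO.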

Read-out in test [18]: Interleukin-1 alpha (IL1a), IL1A (gene 3552)
Put plainly: BSK_KF3CT_IL1a: BioMAP Diversity Plus: KF3CT Assay for Interleukin-1 alpha (IL1a) Biomarker Activity (AID 2283070). The conditions noted are these: primary human keratinocytes with fibroblasts; actives raise or lower the signal. The essentials:
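Primary human keratinocyte plus foreskin fibroblast co-culture, dosed and measured at 24 h in 96-well plates. IL-1a level quantified by ELISA; bidirectional fit relative to DMSO.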

Read-out in test [19]: TIMP metallopeptidase inhibitor 1 (TIMP1), TIMP1 (gene 7076)
In words: BSK_hDFCGF_TIMP1: BioMAP Diversity Plus: hDFCGF Assay for TIMP metallopeptidase inhibitor 1 (TIMP1) Biomarker Activity (AID 2283062). The conditions noted are these: primary human foreskin fibroblasts; actives raise or lower the signal. The essentials:
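TIMP-1 measured by ELISA 24 h after chemical dosing of primary human skin fibroblasts, with gain or loss fitted relative to DMSO. Parallel SRB staining (560 nm) monitored overt cytotoxicity.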

As a reminder, the AC50 is the concentration at which the activity in the assay is half-maximal. As to `CCOP(=S)(NC(C)C)Oc1ccccc1C(=O)OC(C)C` (stereo not given), the result in test [1], in test [2], in [3], in [4], in [5] and in [6] was inactive. Also, the outcome in [7], in test [8], in test [9], in [10], in test [11] and in [12] was inactive. Also, the outcome in test [13], in test [15], in [16], in test [17] and in test [18] was inactive. The AC50 in [14] is 0.257 µM (active).

As to `CCOP(=S)(OCC)SCS(=O)(=O)CC`, the outcome in test [1], in [2], in [3], in [4], in test [5] and in test [6] was inactive. For the same compound, the result in [7], in test [8], in test [9], in test [19], in test [11] and in test [12] was inactive. Besides, the result in test [13], in test [14], in [15], in test [16], in test [17] and in test [18] was inactive.

Turning to `COP(N)(=S)OC`, the outcome in [1], in test [2], in [3], in [4], in test [5] and in [6] was inactive. The result in test [7], in test [8], in test [9], in test [10], in [11] and in test [12] was inactive. In addition, the result in test [13], in test [14], in test [15], in test [16], in test [17] and in test [18] was inactive.

Take `CCOC(=O)c1ccccc1C(=O)OCC`: the outcome in [1], in test [2], in test [3], in test [4], in [5] and in test [6] was inactive. The outcome in test [7], in test [8], in test [9], in test [10], in test [11] and in test [12] was inactive. For the same compound, the result in test [13], in test [14], in [15], in [16], in [17] and in test [18] was inactive.

Take `Nc1ccc([N+](=O)[O-])cc1Cl`: the result in [1], in test [2], in test [3], in [5], in [6] and in test [7] was inactive. Besides, the outcome in test [8], in test [9], in test [11], in [12], in [13] and in test [14] was inactive. In addition, the result in test [15], in test [16], in test [17] and in test [18] was inactive. In addition, the AC50 in test [4] is 0.0567 µM (active).

For `CC(Cl)CN(C)C` (stereo not given), the result in test [1], in test [2], in [3], in [5], in [6] and in test [7] was inactive. For the same compound, the outcome in [8], in test [9], in test [19], in [11], in test [12] and in [13] was inactive. Besides, the outcome in [14], in [15], in test [16], in [17] and in test [18] was inactive. The AC50 in [4] was 0.177 µM (active).

Regarding `O=S1(=O)OCC2C(CO1)C1(Cl)C(Cl)=C(Cl)C2(Cl)C1(Cl)Cl` (stereo not given), the AC50 in [1] is 20 µM (active); in [2] it was 20.9 µM (active); in test [4], 30.1 µM (active). Besides, the outcome in [3], in test [5], in [6], in test [7], in test [8] and in test [9] was inactive. The outcome in test [19], in test [11], in test [12], in test [13], in test [14] and in test [15] was inactive. Moreover, the result in test [16], in [17] and in test [18] was inactive.
